# Test results: the supplement of paper PMC6555819
# System: VDR:RXRa (NR concentration 270 nM, RXRa partner concentration 90 nM)
# Experiment: PBM binding z-score (relative to random genomic background probes); higher = stronger binding; sequences stand for … in GC…GCGATTGACAGCGTAGAATGAAGG
# Protocol: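 Protein-binding microarray (Agilent 4x180K custom design, double-stranded 60-nt probes: 5' GC cap, 34-nt variable region, 24-nt constant primer region; full probe sequence given). Purified or IVT nuclear receptor:RXRα heterodimers (3:1 NR:RXRα, mostly 270:90 nM) or homodimers were incubated for 1 h in PBS with 2% milk and no ligand, then detected with Alexa488 antibodies. Fluorescence from o1-orientation probes (~5 replicates averaged) was converted to z-scores against 500 random hg19 background probes. Variable regions are seed direct-repeat (DR0–DR5) sites, all their single-nucleotide variants and half-site ablations.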
row,Sequence,PBM binding z-score
1,GCATATGGGTAATACAAGGTGAAAGTCCGATTGT,0.212
2,TAGCCTAGGCCATGCGGGCCAGTATAGTGTCGGC,-1.04
3,ACTAGCAGGCCAAGTTTGGGTCACTAAAACAAAG,0.553
4,CTCGAAAGGTCGTGCTCAGGTGAGGATACCAAAC,3.3
5,CGTCGAAGGTCAGCAGGTCAGTGAAAGCGACGTG,3.61
6,CAAACTAGGTCATAGGTCAAAGTCGAGCCAACCA,4.9
7,TCTGGTTGGTCACGGAGGTCACACACGACGGGTA,5.92
8,CCTTACGGGTCAAGGTTACAGCACGGGTGGTACG,3.34
9,CGTCAAAGTTCAAATAAGGTAACGTAAAGCACGC,4.74
10,AGAATGAGGTTACCAAAGAGCAGGGAAACGCTTG,1.05
11,CCAGACTGGTGAAAGGTAACTCAGTCTGGTACGC,-0.0185
12,ACTTACGGGTCAACGATGTTATAGCACGCGTATA,4.93
13,ACTAGTTGGTCAGCTGAGGTCACAAACAATTCGG,4.24
14,AGTCAAAGTACAGGACGAGGTAACGTAAAGCACG,-0.143
15,ATATGCAGGTTACATCCGGGTCATTCAGGCTATG,4.47
16,TCTAGCAGGCCAGAGGGTCACTGAAGAGGTACGG,1.52
17,ATGGAAAGGTCGAAGGTGAGTATACCCACCCGAA,2.81
18,CCGACTGGGGCAGAAAGGTTATCATACCATCCGG,0.932
19,ACACACAGGTGAGTGAAGGTAACTCAGCTGGACG,-0.0221
20,ATATGTAGGTTATATCCGGGTCATTCAGGCTATG,4.11

row,Sequence,PBM binding z-score
1,TAGCCTAGGTCAGATCCGGCCAGTATACGCTATA,0.403
2,CCGACTGGGGCATAAGGTTACAATAAGCCAGCCC,0.392
3,TCGAGTAGGTTACCAATGGCGCATTCAGCTTTCT,0.111
4,CCTACTGGGACATTCAGAGGTCATTGATCATATG,4.18
5,ATCTCTAGGTAAGACTCAGTTCAGTTAAGAACGC,1.12
6,ACTAGCAGGCCAAGGATCACTCAAGATTAGTCCG,-0.428
7,CCTACTGGGCCAAGATCATTGATCAGTCAAAGCA,-0.601
8,CCAGACAGGTGAGAAAGTAACTCAGCCTCGATTA,0.0167
9,TTACCAACGTGAGCTGAGGTCGTTGATCCAACTC,1.21
10,TCATCTAGGTAATACAGGTGAAAGTCGGCATCTA,0.916
11,CAAACTAGGTCACCGGAATGTCAAAGTCCGCATG,3.06
12,TCGCGTAGGTTACCAATGGGGCATTCAGCTTTCT,0.236
13,ACTAGCAGGCAAAGGGTCACTCAAGATTAGTCCG,2.98
14,GCGACTGGGGCAAAGCAGGTTACCATTAGGTTGG,-0.0809
15,TCTGCTAGGTCAGTCGGTCAGCTAACGAGCTGCC,0.139
16,ACTTACGGGTCAAAGAGGTTATAGCACGCGTATA,7.09
17,CGTCCAGGGTCAATGCTAGGTCAGTGAAAGCATT,4.9
18,CCGAGTAGGTTATGGGGCATTCTGGCAACGGTGA,-0.0151
19,TGAATGAGGTTAAAGATCAGGGACCGTGGCGTCG,1.77
20,CCTTACGGGTGAAGGTTATAGCACGGGTGGTACG,0.0707
